Screening results from PubChem.
Compounds with a hit are over-represented: about 3.5% of the library has one in this group of screens.
Autofluor counter: flagged as autofluorescent in microsphere protease counterscreen. AID 624483. hit rate 3.1% among 360,000. compound autofluorescence counterscreen, microsphere flow cytometry; hits give high values. fluorescence intensity (test concentration not listed); in the data active = fluorescence intensity above about 16000; inconclusive = no clear call, values can overlap the other calls
BoNT A protease: BoNT/A light chain protease inhibitors, primary screen, biochemical, flow cytometry, MLPCN library. Botulinum neurotoxin type A light chain protease (Clostridium botulinum A str. ATCC 3502). hit rate 0.17% among 360,000. multiplex microsphere protease substrate cleavage. inhibition, % at 10 µM; also: plate controls were buffer without enzyme for full effect and enzyme alone for no effect
Anthrax LF inh2: Bacillus anthracis LF protease inhibitors, primary screen, biochemical, multiplex microsphere, MLPCN library; multiplex microsphere protease cleavage assay; inhibition, % at 10 µM; hit rate 0.12% among 360,000; also: plate controls were buffer without enzyme for full effect and enzyme alone for no effect
Target sequence (P15917 whole entry, looked up): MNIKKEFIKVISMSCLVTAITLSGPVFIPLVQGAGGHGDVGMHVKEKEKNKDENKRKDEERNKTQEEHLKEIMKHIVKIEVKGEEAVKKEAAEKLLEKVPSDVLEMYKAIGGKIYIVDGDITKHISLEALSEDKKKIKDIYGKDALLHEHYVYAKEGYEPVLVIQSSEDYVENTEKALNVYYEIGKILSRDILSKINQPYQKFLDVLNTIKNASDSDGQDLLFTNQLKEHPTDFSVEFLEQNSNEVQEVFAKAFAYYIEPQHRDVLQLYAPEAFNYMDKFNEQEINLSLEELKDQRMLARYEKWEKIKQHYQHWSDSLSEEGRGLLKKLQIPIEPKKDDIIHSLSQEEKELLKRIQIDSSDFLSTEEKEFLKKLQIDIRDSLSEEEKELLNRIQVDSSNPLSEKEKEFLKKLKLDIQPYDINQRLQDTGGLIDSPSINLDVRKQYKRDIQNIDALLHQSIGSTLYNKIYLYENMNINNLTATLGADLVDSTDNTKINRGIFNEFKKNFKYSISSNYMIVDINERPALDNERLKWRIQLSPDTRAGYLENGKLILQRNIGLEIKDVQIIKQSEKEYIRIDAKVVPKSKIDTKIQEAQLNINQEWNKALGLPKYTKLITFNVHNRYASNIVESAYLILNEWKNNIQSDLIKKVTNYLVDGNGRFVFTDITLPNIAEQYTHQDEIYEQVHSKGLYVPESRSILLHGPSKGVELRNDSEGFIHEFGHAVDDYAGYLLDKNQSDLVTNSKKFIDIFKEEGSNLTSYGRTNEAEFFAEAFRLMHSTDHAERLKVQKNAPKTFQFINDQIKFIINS
BoNT F protease: BoNT/F light chain protease inhibitors, primary screen, biochemical, flow cytometry, MLPCN library | Multiplex microsphere protease cleavage assay | inhibition, % at 10 µM | hit rate 0.22% among 360,000 | AID 588497, 2011; in the data active = inhibition above about 35%, passing the limit was not always enough; inconclusive = no clear call, values can overlap the other calls; also: plate controls were buffer without enzyme for full effect and enzyme alone for no effect
* = called active by the depositor; ? = inconclusive. Rule as the data show it, unless noted: active = inhibition above about 30%; inconclusive = no clear call, values can overlap the other calls; inactive = below that.

SMILES	Autofluor counter	BoNT A protease	Anthrax LF inh2	BoNT F protease
Cc1ccc(-c2ccc(S(=O)(=O)N3CCN(C)CC3)cc2)cc1	21880*	0.8	-1.6	1.4
Cc1ccc(-c2cc3nc(C)cc(NCc4ccco4)n3n2)cc1	16495*	1.9	-3.9	6.6
Cc1ccc(/C(N)=N/OC(=O)Cc2cccs2)cc1	23460*	-0.7	-1.5	-2.0
Cc1nnc(SCCn2c(N3CC(C)CC(C)C3)nc3c2c(=O)[nH]c(=O)n3C)s1 (stereo not drawn)	23049*	-2.5	-0.8	-5.1
COc1ccc(C2C(C(=O)NCc3ccccc3)=C(C)Nc3ncnn32)cc1OC (stereo not drawn)	?	-1.2	-6.2	1.6
Cc1occc1-c1nc(-c2ccncc2)no1	21018*	3.3	-2.3	3.2
Cc1ccc(NC(=O)CSCC(=O)NC2(C)CCS(=O)(=O)C2)cc1 (stereo not drawn)	3921	0.2	10.5	1.6
Cn1c(=O)c2c(nc(Br)n2Cc2ccc3ccccc3c2)n(C)c1=O	20690*	?	-2.2	5.0
Cc1nn(CC(O)c2ccccc2)c(C)c1Br (stereo not drawn)	21421*	-1.5	-0.4	-0.4
CC(C)CCC(CCN1CCOCC1)c1ccc2c(c1)OCO2 (stereo not drawn)	20867*	-1.4	-1.9	-0.5
Cc1ccc(C(=O)NNC(=O)CSc2nnc(-c3ccncc3)n2-c2ccc(C)cc2)cc1	20719*	2.0	-7.2	1.7
CC1(C)CC(=O)C(C2C3=C(CC(C)(C)CC3=O)Oc3ccccc32)=C(O)C1 (stereo not drawn)	2857	-0.4	0.2	2.9
Nc1nonc1C(=O)NCCNCc1cc(Br)ccc1OCc1ccc(F)cc1	19634*	?	-9.0	-13.6
CCN(CC)S(=O)(=O)c1ccc(C(=O)/C=C/c2ccc(-c3ccc([N+](=O)[O-])cc3)o2)cc1	4161	79.3*	47.5*	25.9
Cc1ccc(C)c(NC2=NS(=O)(=O)c3ccccc32)c1	11458	-0.4	-2.1	-1.6
COCCCn1c(SCC(=O)N2CCCC(C)C2)nnc1-c1ccco1 (stereo not drawn)	21046*	-3.4	1.9	0.7
Cc1ccc(C(=O)CSc2nnc3n2CCCCC3)s1	6263	-2.4	-0.3	-9.6
CC1CC(=O)N(CC(=O)Nc2ccc3c(c2)OCCO3)c2ccccc2S1 (stereo not drawn)	16421*	-0.5	-1.1	1.5
C(=N\n1cnnc1)/c1ccc2c(c1)OCO2	24727*	-1.7	-0.5	-2.6
Cc1cc(/C=C2/C(=O)N(C)C(=S)N2C)ccc1N1CCCC1	15497	36.0*	21.9	30.5
Cc1cc(C(=O)Nc2ccc(S(=O)(=O)Nc3nccs3)cc2)c(C)o1	24552*	-2.1	-2.2	-3.2
O=c1[nH]c2cccnc2n1Cc1ccco1	21423*	?	0.3	-4.5
O=C(CSc1nnc2ccccn12)NNC(=O)c1cccc(Cl)c1	3751	-0.4	-3.0	6.6
C=C(C)C1CC=C(C)C(=NNC(=O)c2ccncc2)C1 (stereo not drawn)	4028	-0.8	2.6	-3.5
COc1ccc(-c2noc(C3CCCN(C(=O)c4ccccc4OC)C3)n2)cc1OC (stereo not drawn)	16635*	?	-0.8	0.4
SMILES	Autofluor counter	BoNT A protease	Anthrax LF inh2	BoNT F protease
COC(=O)c1cnc(SC)nc1C	20134*	?	-0.5	0.0
COC(=O)CC1COc2ccccc2N1C(=O)c1cc(OC)c(OC)c(OC)c1 (stereo not drawn)	2893	-1.8	3.1	-13.7
C=C(C)C1CC=C(C)/C(=N/NC(=O)c2ccc(NC(=O)CCC)cc2)C1 (stereo not drawn)	16939*	?	-0.5	-4.2
COc1ccc(-c2c(C)n([O-])c(C)c(-c3ccccc3)[n+]2=O)cc1OC	21301*	2.1	-3.3	4.0
CCOC(=O)c1c(CN2CCCCC2C)oc2ccc(OC)cc12 (stereo not drawn)	22711*	-1.6	-0.7	-2.8
CN(C)c1ccc(-c2noc(C3CCN(S(=O)(=O)c4ccc(C(=O)O)cc4)CC3)n2)cc1	22586*	?	-3.7	3.5
CCOC(=O)CN(C(=O)COC(=O)C1=NNC(=O)CC1)c1ccc(F)cc1	4135	-0.3	-5.4	-3.0
COc1ccc(/C=C/C(=O)NC(C)C)cc1Br	22011*	1.2	-0.6	1.3
Nc1ncnc(Nc2cccc(C(F)(F)F)c2)n1	17187*	?	1.4	-3.3
CCCn1c(SCC(=O)C(C)(C)C)nc2ccccc21	2194	-0.3	-1.0	-4.5
CCOc1ccc(CCNC(=O)c2cccs2)cc1OCC	3723	-2.0	-11.8	-6.1
O=C(O)CCCC(=O)Nc1cccc(-c2nc3ccccc3[nH]2)c1	16669*	-0.4	3.2	-2.8
CC(C)Oc1cc(C(=O)NC2CCCCC2)c2ccccc2n1	4085	4.1	-1.0	6.2
CCc1ccc(N2CC(C(=O)OCC(=O)Nc3ccc(C#N)cc3)CC2=O)cc1 (stereo not drawn)	9132	0.0	-3.3	-1.4
COc1ccc(CNC(=O)/C=C/c2cc([N+](=O)[O-])ccc2OC(F)F)cc1	16762*	?	1.5	-1.6
NC(=O)CSc1nnc(-c2cccc(S(=O)(=O)N3CCCCC3)c2)o1	3280	0.5	4.9	-5.1
COc1cc(CNCCNC(=O)c2nonc2N)ccc1OCc1ccc(Cl)nc1	2271	0.3	-1.5	-8.6
CC1(C)CC(=NOC(=O)c2ccccc2)CC(C)(C)N1	19903*	2.0	1.3	2.7
COc1ccc(NC(=O)c2ccc(NC(=O)CN3CCN(c4ccccc4)CC3)cc2)cc1	3899	-0.4	0.7	0.3
Cc1nn(C)c(C)c1C1C(C#N)=C(N)Oc2n[nH]c(C)c21 (stereo not drawn)	10415	1.4	-5.9	11.5
CC(=NCCN1CCOCC1)c1c(O)n(Cc2ccccc2)c(=O)[nH]c1=O	13970	5.3	-12.0	9.4
Cc1cc(OC(=O)N(C)C)nc(SCc2c(Cl)cccc2Cl)n1	4494	-1.1	-5.2	-1.0
CC(C)(C(=O)c1ccccc1)/[N+]([O-])=C/c1ccccc1	23931*	-1.2	-1.2	0.0
Cc1cccc(NC(=S)N(C)C2(c3ccccc3Cl)CCCCC2=O)c1 (stereo not drawn)	22871*	1.9	-0.9	-0.5
COc1ccc(S(=O)(=O)N2CCN(C(=O)c3ccc(=O)[nH]n3)CC2)cc1OC	7076	-2.9	2.1	-12.5
O=C(c1cc2c(s1)CCCC2)N1CCN(Cc2ccc3c(c2)OCO3)CC1	3181	-0.1	-0.1	-2.6
CCCCOC(=O)C1=C(C)Nc2ncnn2C1c1ccc(OC)c(OC)c1 (stereo not drawn)	21510*	?	-1.2	-8.6
COc1ccc(NS(=O)(=O)c2cccc(C(=O)N/N=C(\C)c3cccnc3)c2)cc1	6325	-1.1	2.0	-6.2
CCOC(=O)C(=O)Cc1cccnn1	3647	-2.1	-14.7	-4.1
CCN1CC2CCCC3(C1)C(=O)NC1(CCCCC1)N=C23 (stereo not drawn)	21486*	-1.8	0.1	-1.2
